Reference: PubChem BioAssay AID504840 (Johns Hopkins Ion Channel Center, 2011)
About 890 (59%) of roughly 1,500 compounds were called active.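 How the source made its calls: active means inhibition of the choline-evoked signal at any tested dose together with a fitted dose-response curve; inactive means no inhibition at any dose or no curve.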 The set was probably picked from earlier hits. Only a sample is shown. Entries with a potency or affinity are not part of this list.

molecular target: High affinity choline transporter 1 (Homo sapiens) (UniProt Q9GZV3); test: CHT inhibitors, dose response, cell-based, 5-point CRC, membrane potential dye (AID 504840); conditions: HEK293-CHT, choline-induced depolarization, CHT with LV-to-AA double alanine mutation; series mostly up to 37 µM; inhibition: at the top concentration;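 further: 0% = buffer-only response and 100% = EC90 choline response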
Sequence (Q9GZV3 whole entry, looked up): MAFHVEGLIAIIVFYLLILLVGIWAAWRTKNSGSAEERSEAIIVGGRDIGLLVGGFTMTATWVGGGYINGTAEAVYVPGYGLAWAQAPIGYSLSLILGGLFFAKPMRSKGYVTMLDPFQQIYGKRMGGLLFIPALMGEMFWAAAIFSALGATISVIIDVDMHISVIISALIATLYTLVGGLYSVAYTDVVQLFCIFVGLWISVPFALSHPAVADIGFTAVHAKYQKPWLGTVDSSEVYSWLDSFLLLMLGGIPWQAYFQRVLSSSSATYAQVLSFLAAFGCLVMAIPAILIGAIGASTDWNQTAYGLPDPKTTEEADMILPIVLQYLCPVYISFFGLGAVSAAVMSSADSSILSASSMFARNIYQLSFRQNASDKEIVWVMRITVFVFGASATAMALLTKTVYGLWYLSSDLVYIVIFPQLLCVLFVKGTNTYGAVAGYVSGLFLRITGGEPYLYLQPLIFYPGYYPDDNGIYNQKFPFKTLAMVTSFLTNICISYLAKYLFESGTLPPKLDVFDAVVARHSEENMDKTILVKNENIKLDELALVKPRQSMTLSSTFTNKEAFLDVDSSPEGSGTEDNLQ

inhibition, inactive:
Cc1ccc(C(=O)N/C(=C\c2cccs2)C(=O)NC2CCCCC2)cc1 72.8%
O=C(CSc1nc(C(F)(F)F)cc(=O)[nH]1)Nc1cccc2ccccc12 38.9%
CCc1nnc(NC(=O)CSc2nnc(-c3ccccc3OC)n2-c2ccccc2)s1 -41.8%
Cc1ccc(S(=O)(=O)/N=C(/NC(=S)Nc2c(C)n(C)n(-c3ccccc3)c2=O)c2ccccc2)cc1 21%
O=C1c2cccc3c(Nc4ccccc4Cl)c([N+](=O)[O-])cc(c23)C(=O)N1CCO 8.09%
C=Cn1cc[n+](CC(=O)c2ccc(-c3ccccc3)cc2)c1 34.6%
COCCNc1nc(-n2nc(C)cc2C)nc2sc3c(c12)CCCC3 6.14%
CCOC(=O)C(Cc1ccccc1)NC(=O)CCCC(=O)c1ccccc1 (stereo unspecified) 45.2%
Cc1ccc(-c2nn(-c3ccccn3)c(=O)c3ccccc23)cc1 0.865%
COc1ccc(NC(=O)c2sc(N)nc2-c2ccccc2)cc1 46.7%
O=C(CCC1CCCN(c2ncccn2)C1)NCc1ccc(F)c(F)c1 (stereo unspecified) 42.6%
Cn1c(CN2CCN(CCO)CC2)c(C#N)c2ccccc21 55.4%
S=c1[nH]c2cc(Cl)ccc2s1 46%
Cc1cc(C)nc(NS(=O)(=O)c2ccc(NC(=O)C3COc4ccccc4O3)cc2)n1 (stereo unspecified) 41.4%
CN(Cc1nc(-c2cccnc2)no1)S(=O)(=O)c1ccc(Br)cc1 50.2%
O=[N+]([O-])c1ccc(SCCc2ccccn2)cc1 59.6%
O=C1CSC(=S)N1/N=C/c1c(F)cccc1F -6.54%
CCc1c(C)nc2ncnn2c1N1CCN(S(=O)(=O)c2ccc(OC)cc2)CC1 34.6%
O=[N+]([O-])c1ccc(N2CCCCC2)nc1 11.8%
O=C(NNC(=S)NC1CCCCC1)c1ccccc1O 38.4%
c1ccc(-c2ccccc2OCc2nnc3n2CCC3)cc1 23.5%
Cc1ccc2c(c1)C1CN(C)CCC1N2C(=O)c1ccccc1NS(=O)(=O)c1cccc(C(F)(F)F)c1 (stereo unspecified) 71.3%
CN1CCN(c2ncc(CN3C(=O)c4ccccc4C3=O)s2)CC1 36.6%
CCc1cccc(CC)c1NC(=O)c1cccc(NC(=O)c2ccccc2)c1 43.4%
Cc1cccc(C(=O)Nc2sc(-c3ccccc3)cc2C(=O)O)c1 42.6%
COc1cc(CCC(=O)OCC(=O)NCc2ccc(Cl)cc2)cc(OC)c1OC 28.9%
Cc1ccccc1C(=O)OC(C)CN1CCN(C)CC1 (stereo unspecified) 53.2%
CC(C)NS(=O)(=O)c1ccc(CCC(=O)N2CCc3ccccc3C2)cc1 40.9%
COc1cc(C(=O)Nc2scc(-c3ccc(C)cc3)c2C(=O)O)cc(OC)c1OC 40.1%
Cc1ccc(-c2csc(NC(=O)c3ccc(F)cc3)c2C(=O)O)cc1 48.8%
Cc1ccc(-c2csc(NC(=O)c3ccc(Br)cc3)c2C(=O)O)cc1 41.5%
CC1CCN(C(=O)CCCOc2cc(=O)n(C)c3ccccc23)CC1 28.8%
O=C(COC(=O)C1(c2ccccc2F)CCCC1)N1CCN(C(=O)c2ccco2)CC1 16.4%
COc1cc(NC2CCCCC2O)c2nc(-c3ccc(Cl)cc3)ccc2c1 (stereo unspecified) 31%
CC1CCCCC1NC(=O)Cn1nc(-c2ccccc2)ccc1=O (stereo unspecified) 32.7%
Cc1c(NC(=S)NC(=O)c2ccc(-c3ccc(Cl)cc3)o2)cccc1C(=O)O 44.8%
C/C(=N\NC1=NCCN1)c1ccc(Cl)cc1 52.7%
CCCCCNC(=O)c1ccc2c(=O)[nH]c3c(C(=O)NCC4CCCO4)sc(=S)n3c2c1 (stereo unspecified) 83.1%
CCOc1cc2[nH]c(=S)n(C(C)C)c(=O)c2cc1OCC 27.6%
CCOCCCn1c(=S)[nH]c2cc(C(=O)N3CCN(C4CCCCC4)CC3)ccc2c1=O 53.6%
CCOC(=O)C(C)Sc1nnc(NC(=O)c2cccc([N+](=O)[O-])c2C)s1 (stereo unspecified) 35.2%
O=C(N/N=C/c1cn[nH]c1-c1ccc(Cl)cc1)c1ccc([N+](=O)[O-])cc1 34.1%
Cc1ccc(C(=O)NCC(=O)OCC(=O)Nc2ccccc2C#N)s1 15.7%
Cc1c(NC(=O)/C=C/c2cn(-c3ccccc3)nc2-c2ccccc2)c(=O)n(-c2ccccc2)n1C 51.3%
Cc1cccc(N2CCN(C(=O)COc3cc(=O)n(C)c4ccccc34)CC2)c1C 60.2%
CN(C)CCNC(=O)C(=O)NCC(c1ccc2c(c1)OCO2)N1CCN(c2ccc(F)cc2)CC1 (stereo unspecified) 78.8%
COc1ccccc1C(=O)NC(C)c1cccc2ccccc12 (stereo unspecified) 58%
O=S(=O)(Nc1nc2ccccc2s1)c1ccc(Cl)nc1 27.2%
CCN(Cc1ccccc1)S(=O)(=O)c1cc(C(=O)O)ccc1OC 26.3%
O=C(NC1CCCCC1)N(Cc1ccccc1)Cc1ccco1 10%
CCc1ccc(OCc2n[nH]c(=S)n2Cc2ccccc2)cc1 40.3%
O=C(NNC1=C(C(=O)C(F)(F)F)CCC1)c1ccc(Cl)cc1 63.4%
CCc1ccc2c(c1)C1(NN=C(c3ccccc3)S1)C(=O)N2 (stereo unspecified) 47.1%
CCc1ccc2c(c1)C1(NN=C(c3ccc(C)cc3)S1)C(=O)N2 (stereo unspecified) 39.5%
Cc1oc2c(F)c(F)c(F)c(F)c2c1S(=O)(=O)Nc1cccc(C(F)(F)F)c1 36.6%
CC(/C=C1\SC(=S)N(C(C(=O)O)c2ccccc2)C1=O)=C\c1ccccc1 (stereo unspecified) 30.5%
Cc1noc(NS(=O)(=O)c2ccc(NC(=O)c3oc4ccc(Cl)cc4c3C)cc2)c1C 40.5%
Nc1c(C(=O)NCCN2CCOCC2)c2nc3ccccc3nc2n1CCc1ccccc1F 69%
O=C(Nc1cccc(C(F)(F)F)c1)C1CCN(S(=O)(=O)c2cccnc2)CC1 60.6%
CCc1nnc(NC(=O)CSc2ncc(-c3ccccc3)n2C)s1 49.9%
O=C(CSc1ccc2ccccc2c1)Nc1ccncc1 34.9%
COc1ccc(Br)cc1C(=O)NC(=S)Nc1ccc(Cl)c(C(=O)O)c1 37.2%
O=C(NNC(=S)Nc1ccc(Br)cc1)c1ccccc1Br 12.1%
CC(Oc1ccc(Cl)cc1)C(=O)NNC(=S)NC(=O)c1ccco1 (stereo unspecified) 58.7%
CCCc1cc(=O)[nH]c(SCc2nc3ccccc3s2)n1 18.3%
O=C(CCc1ccccc1)c1c(O)cc(O)cc1O 59.7%
COc1ccccc1-c1coc2cc(O)cc(O)c2c1=O 31.4%
Cc1cc(S(=O)(=O)NCc2ccncc2)c(C)cc1Br 12.2%
O=C(Nc1ccccc1Cl)c1ccc(S(=O)(=O)NCC2CCCO2)cc1 (stereo unspecified) 49.5%
CCC1CCCCN1CCCNC(=O)c1ccc(N2CCOCC2)c(NS(=O)(=O)c2ccc(OC)cc2)c1 (stereo unspecified) 68.5%
Cc1ccc(Oc2ccc(S(=O)(=O)NCC(C)(C)N3CCOCC3)cc2)cc1 48.8%
Cc1ccccc1CNS(=O)(=O)c1ccc2c(c1)OCCO2 21.9%
COc1ccc(-n2cnnc2SCC(=O)Nc2cc(S(=O)(=O)N3CCCCC3)ccc2C)cc1 33.9%
CCOC(=O)c1ccc(NS(=O)(=O)c2ccc3c(c2)NC(=O)CCS3)cc1 16.5%
Cc1cccc(C(=O)NC(=S)NNC(=O)c2cccs2)c1 62.9%
Cc1cccc(C(=O)NNC(=S)NC(=O)c2cccs2)c1 51.2%
Cc1ccc(C)c(NCC(=O)NNC(=S)Nc2ccccc2)c1 9.53%
Cc1ccccc1C(=O)NNC(=S)NC(=O)c1ccc(Cl)cc1Cl 53.6%
Cc1ccccc1C(=O)NNC(=S)NC(=O)COc1ccccc1 69.8%
CC(O)c1cccc(NC(=O)CC(c2ccccc2)c2ccccc2)c1 (stereo unspecified) 44.2%
O=C(CC(c1ccccc1)c1ccccc1)Nc1ccncc1 40.4%
O=C(O)CC(NC(=O)c1sc2ccccc2c1Cl)c1ccc(OC2CCCC2)cc1 (stereo unspecified) 75%
O=C(O)c1ccc2c(c1)N(Cc1ccc(F)cc1)C(=O)c1ccccc1S2 0.404%
CC1CCCN(CCCNC(=O)c2ccc3c(c2)N(Cc2ccccc2F)C(=O)c2ccccc2S3(=O)=O)C1 (stereo unspecified) 65.3%
Cc1ccc(C(=O)N/C(=C\C=C\c2ccccc2)C(=O)NCc2ccco2)cc1 46.1%
CC(C)c1ccc(C(C)NC(=O)C2CCCC2)cc1 (stereo unspecified) 43.4%
O=C(NNC(=S)NC(=O)c1sc2ccccc2c1Cl)c1ccc(Cl)cc1 41.7%
COc1ccccc1C(=O)NC(=S)NNC(=O)c1sc2ccccc2c1Cl 42.9%
CCCOc1ccc(C(=O)NC(=S)NNC(=O)c2c(-c3ccccc3)noc2C)cc1 16.7%
Cc1onc(-c2ccccc2)c1C(=O)NNC(=S)NC(=O)c1ccc(Br)cc1 35.1%
CCn1c(=O)n(CC)c2cc(S(=O)(=O)N3CCc4ccccc43)ccc21 57.9%
O=C(NNS(=O)(=O)c1ccccc1[N+](=O)[O-])c1cc2ccccc2cc1O 30.1%
C=CCN(CC=C)S(=O)(=O)c1ccc2nc(NC(=O)C3CCCO3)sc2c1 (stereo unspecified) 39.1%
CC(OC(=O)CCN1C(=O)c2cccc([N+](=O)[O-])c2C1=O)C(=O)Nc1cc(Cl)cc(Cl)c1 (stereo unspecified) 32.8%
CCOC(=O)c1sc(NC(=O)CSc2nc3c(c(=O)n2-c2ccc(C)cc2)SCC3)c(C(=O)OCC)c1C -2.16%
CCc1c(C2(O)CCCCC2)[nH]c2cc(C(F)(F)F)ccc12 20.7%
Cc1cc(NS(=O)(=O)c2ccc(NC(=O)/C=C/c3c(F)cccc3Cl)cc2)nc(C)n1 60.7%
Cc1cc(C)cc(NC(=O)c2ccc(N3C(=O)C4CCCCC4C3=O)cc2)c1 (stereo unspecified) 13.7%
Cc1ccc(NC(=O)c2ccc(Cn3cc([N+](=O)[O-])cn3)cc2)c(C)c1 49.9%
CN(Cc1ccccc1)CC(O)COc1ccc(CNCc2cc3ccccc3s2)cc1 (stereo unspecified) 46.2%
O=C(O)CC(Cc1ccc(Cl)cc1)C(=O)Nc1cc(Cl)ccc1Cl (stereo unspecified) 38.6%
Cc1cc(NCCCn2ccnc2)n2ncc(-c3ccc(Cl)cc3)c2n1 38.5%
C=CCNC(=O)c1ccc(C2SCC(=O)N2Cc2ccccc2)cc1 (stereo unspecified) 20.7%
CCOC(=O)C1(CCOC)CCN(Cc2ccc(C(=O)OC)cc2)CC1 -0.386%
Cc1ccc(C(=O)NCC(=O)N2CCC(Cc3ccccc3)CC2)cc1 54.4%
CC(C)CNS(=O)(=O)c1ccc(CCC(=O)N2CCN(Cc3ccc4c(c3)OCO4)CC2)cc1 46.5%
